Experimental data taken from PubChem BioAssay (Tox21).
Inconclusive results are not listed. Activity calls are given as the source filed them. Unless noted, calls follow the shape of the dose curve; as a rule, active = well fitted curve in the direction sought with a large enough effect in the repeat runs; inconclusive = weak or mixed curves; inactive = no such curve, though single readings can be large; an effect the other way counts as inactive or inconclusive.

How the values were obtained:
[1] = A CellTox Green Cytotoxicity Assay to monitor cytotoxicity in HepG2 cells - 16 hour (AID 1224876); also: nearly all actives have a fitted effect of over 45% in size
In short: (§1)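 Cells and non-lytic dye reagent are dispensed together (600 HepG2 cells/well) and incubated 5 h before DMSO compound transfer. Kinetic fluorescence is then recorded in the same wells during 40 h at 37 C.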

[2] = qHTS RealTime-Glo MT Cell Viability Assay in HepG2 cells - 32 hour (AID 1224877); also: nearly all actives have a fitted effect of over 55% in size
In short: (§2)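 Compound treatment began 5 h after plating HepG2 cells (600/well) with NanoLuc luciferase and prosubstrate. Plates stayed at 37 C for 40 h; luminescence was captured at six time points, 0 h through 40 h.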

[3] = A CellTox Green Cytotoxicity Assay to monitor cytotoxicity in HepG2 cells - 24 hour (AID 1224878); also: nearly all actives have a fitted effect of over 45% in size
In short: as §1

[4] = A CellTox Green Cytotoxicity Assay to monitor cytotoxicity in HepG2 cells - 40 hour (AID 1224879); also: nearly all actives have a fitted effect of over 40% in size
In short: as §1

[5] = qHTS RealTime-Glo MT Cell Viability Assay in HEK293 cells - 0 hour (AID 1224880); also: top concentration of the series differs between compounds; nearly all actives have a fitted effect of over 45% in size
In short: (§3)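 Real-time viability in HEK293: signal arises when living cells convert a prosubstrate for NanoLuc in the medium, so luminescence tracks viable cell number. Compound (23 nL, DMSO) added 5 h post-seeding; kinetic reads at 0–40 h, 37 C.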

[6] = A CellTox Green Cytotoxicity Assay to monitor cytotoxicity in HEK293 cells - 32 hour (AID 1224881); also: nearly all actives have a fitted effect of over 40% in size
In short: (§4)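 Cells (HEK293, 600/well) and dye reagent are dispensed together. After 5 h at 37 C, 23 nL compound is pinned in. Plates stay at 37 C for 40 h with fluorescence read at 0h, 8h, 16h, 24h, 32h and 40h.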

[7] = A CellTox Green Cytotoxicity Assay to monitor cytotoxicity in HepG2 cells - 0 hour (AID 1224882); also: nearly all actives have a fitted effect of over 35% in size
In short: as §1

[8] = A CellTox Green Cytotoxicity Assay to monitor cytotoxicity in HepG2 cells - 32 hour (AID 1224883); also: nearly all actives have a fitted effect of over 50% in size
In short: as §1

[9] = A CellTox Green Cytotoxicity Assay to monitor cytotoxicity in HEK293 cells - 8 hour (AID 1224884); also: nearly all actives have a fitted effect of over 35% in size
In short: as §4

[10] = qHTS RealTime-Glo MT Cell Viability Assay in HepG2 cells - 16 hour (AID 1224885); also: nearly all actives have a fitted effect of over 50% in size
In short: as §2

[11] = qHTS RealTime-Glo MT Cell Viability Assay in HEK293 cells - 24 hour (AID 1224886); also: top concentration of the series differs between compounds; nearly all actives have a fitted effect of over 50% in size
In short: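 Quantitative high-throughput screen of the Tox21 10K library in HEK293: cells and RealTime-Glo reagents plated together, compound added at 5 h, luminescence monitored through 40 h at 37 C.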

[12] = A CellTox Green Cytotoxicity Assay to monitor cytotoxicity in HEK293 cells - 16 hour (AID 1224888); also: nearly all actives have a fitted effect of over 35% in size
In short: as §4

[13] = qHTS RealTime-Glo MT Cell Viability Assay in HepG2 cells - 0 hour (AID 1224889); also: nearly all actives have a fitted effect of over 50% in size
In short: as §2

[14] = A CellTox Green Cytotoxicity Assay to monitor cytotoxicity in HepG2 cells - 8 hour (AID 1224890); also: nearly all actives have a fitted effect of over 45% in size
In short: as §1

[15] = qHTS assay to identify small molecule antagonists of the estrogen receptor alpha (ER-alpha) signaling pathway using the BG1 cell line in the presence of 0.1 nM 17-beta-estradiol - cell viability counter screen (AID 1259241); also: nearly all actives have a fitted effect of over 40% in size
In short: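 The cell line endogenously expresses full-length ER-alpha and carries four EREs driving luciferase. Cells are cultured 5 days hormone-free, treated 22 hr with compounds and 0.1 nM estradiol, then viability is read by fluorescence.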

[16] = qHTS assay to identify small molecule phospholipidosis (PLD) inducers (AID 1259344; active = well fitted curve in the direction sought with a large enough effect; an effect the other way counts as inactive or inconclusive)
In short: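 After 4 h attachment on collagen I, HepG2 cells were dosed with compound alongside LipidTOX Red, kept 24 h at 37 C, fixed, and imaged for lamellar phospholipid pits.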

[17] = qHTS assay to identify small molecule antagonists of the androgen receptor (AR) signaling pathway using the MDA cell line in the presence of 0.5 nM R1881 - cell viability counter screen (AID 1259242); also: nearly all actives have a fitted effect of over 45% in size
In short: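 Steps: plate MDA-kb2 cells, rest 5 hr at 37C without CO2; pin in compounds in DMSO; add R1881 to 0.5 nM final; incubate 16 hr; add CellTiter-Fluor, 30 min; read fluorescence.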

[18] = molecular target: Estrogen receptor (Homo sapiens) (UniProt P03372); test: qHTS assay to identify small molecule antagonists of the estrogen receptor alpha (ER-alpha) signaling pathway using the BG1 cell line in the presence of 0.1 nM 17-beta-estradiol (AID 1259244); also: nearly all actives have a fitted effect of over 50% in size
Chain of Estrogen receptor (Homo sapiens) (P03372 whole entry, looked up): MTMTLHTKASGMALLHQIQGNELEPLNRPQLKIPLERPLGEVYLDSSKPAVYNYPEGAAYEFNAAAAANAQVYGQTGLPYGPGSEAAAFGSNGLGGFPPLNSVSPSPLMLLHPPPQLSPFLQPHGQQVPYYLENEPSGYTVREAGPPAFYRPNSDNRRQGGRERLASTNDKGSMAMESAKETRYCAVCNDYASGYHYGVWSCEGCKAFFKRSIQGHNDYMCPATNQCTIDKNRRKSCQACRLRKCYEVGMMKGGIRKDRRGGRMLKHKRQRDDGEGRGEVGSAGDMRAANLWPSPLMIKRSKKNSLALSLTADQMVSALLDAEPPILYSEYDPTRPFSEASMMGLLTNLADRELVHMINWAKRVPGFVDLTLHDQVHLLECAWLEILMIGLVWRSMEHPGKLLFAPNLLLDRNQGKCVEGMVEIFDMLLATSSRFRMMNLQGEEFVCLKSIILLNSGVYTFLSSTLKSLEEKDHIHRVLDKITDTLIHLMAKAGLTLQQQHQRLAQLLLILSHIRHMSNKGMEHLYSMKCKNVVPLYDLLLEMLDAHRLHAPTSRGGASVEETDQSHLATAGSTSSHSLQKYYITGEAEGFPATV
In short: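 Antagonist mode: compounds in DMSO are pinned onto VM7Luc4E2 reporter cells, 0.1 nM final 17beta-estradiol is added, and after 22 h at 37C luciferase luminescence is measured with ONE-Glo.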

[19] = qHTS RealTime-Glo MT Cell Viability Assay in HEK293 cells - 8 hour (AID 1224887)
In short: as §3

[20] = molecular target: Androgen receptor (Homo sapiens) (UniProt P10275); test: qHTS assay to identify small molecule antagonists of the androgen receptor (AR) signaling pathway using the MDA cell line in the presence of 0.5 nM R1881 (AID 1259243); also: nearly all actives have a fitted effect of over 50% in size
Chain of Androgen receptor (Homo sapiens) (P10275 whole entry, looked up): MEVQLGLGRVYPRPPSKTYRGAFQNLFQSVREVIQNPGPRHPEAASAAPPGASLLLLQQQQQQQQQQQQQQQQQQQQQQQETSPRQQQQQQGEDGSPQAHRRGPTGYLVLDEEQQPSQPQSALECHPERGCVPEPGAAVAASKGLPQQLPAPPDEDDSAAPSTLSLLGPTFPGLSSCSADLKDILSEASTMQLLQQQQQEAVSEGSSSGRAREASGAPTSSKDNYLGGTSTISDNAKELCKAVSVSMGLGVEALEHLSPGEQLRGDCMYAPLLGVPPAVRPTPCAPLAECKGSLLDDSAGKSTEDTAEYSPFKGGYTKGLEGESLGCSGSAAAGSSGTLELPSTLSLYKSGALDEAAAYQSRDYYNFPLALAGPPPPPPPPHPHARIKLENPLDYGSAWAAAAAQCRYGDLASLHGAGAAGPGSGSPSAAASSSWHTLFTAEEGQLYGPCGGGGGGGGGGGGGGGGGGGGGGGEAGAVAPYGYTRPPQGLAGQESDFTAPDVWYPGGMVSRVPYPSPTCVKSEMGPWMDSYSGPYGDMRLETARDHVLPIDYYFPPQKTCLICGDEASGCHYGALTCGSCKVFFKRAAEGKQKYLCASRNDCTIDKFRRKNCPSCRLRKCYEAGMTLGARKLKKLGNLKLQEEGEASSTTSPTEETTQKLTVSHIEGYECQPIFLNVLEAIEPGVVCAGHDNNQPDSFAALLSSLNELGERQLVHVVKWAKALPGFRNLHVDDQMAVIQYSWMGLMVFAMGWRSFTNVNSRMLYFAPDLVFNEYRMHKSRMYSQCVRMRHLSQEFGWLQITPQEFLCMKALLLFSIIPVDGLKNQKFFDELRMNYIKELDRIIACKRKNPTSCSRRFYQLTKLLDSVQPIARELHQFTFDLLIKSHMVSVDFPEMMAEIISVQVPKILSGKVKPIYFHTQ
In short: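 Stably transfected MDA-kb2 cells express luciferase from an MMTV promoter bearing both AR and GR response elements. Compounds plus 0.5 nM R1881 (final) were incubated 16 hr at 37C without CO2, then luminescence measured.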
% is scaled to controls: 0 for no effect and ±100 for the full control effect.

NCc1ccc(S(N)(=O)=O)cc1
inactive: Potency [1] | outcome [2] | Potency [3] | Potency [4] | Potency [5] | Potency [6] | Potency [7] | Potency [8] | Potency [9] | outcome [10] | Potency [11] | Potency [12] | Potency [13] | Potency [14] | outcome [15] | outcome [16]

CC1CC(=O)CC(C)(C)C1 (centres undefined)
inactive: Potency [1] | outcome [2] | Potency [3] | Potency [4] | Potency [5] | Potency [6] | Potency [7] | Potency [8] | Potency [9] | outcome [10] | Potency [11] | Potency [12] | Potency [13] | Potency [14] | outcome [15] | outcome [17] | outcome [18]

CC1(C)[C@H]2CC[C@](C)(C2)[C@H]1O
inactive: Potency [1] | outcome [2] | Potency [3] | Potency [4] | Potency [5] | Potency [6] | Potency [7] | Potency [8] | Potency [9] | outcome [10] | Potency [11] | Potency [12] | Potency [13] | Potency [14] | outcome [15] | outcome [17] | outcome [18]

CCN(CC)CCN
inactive: Potency [1] | outcome [2] | Potency [3] | Potency [4] | Potency [5] | Potency [6] | Potency [7] | Potency [8] | Potency [9] | outcome [10] | Potency [11] | Potency [19] | Potency [12] | Potency [13] | Potency [14] | outcome [15] | outcome [18]

CC(C)NCC(O)c1ccc2ccccc2c1 (centres undefined)
inactive: Potency [1] | outcome [2] | Potency [3] | Potency [4] | Potency [5] | Potency [6] | Potency [7] | Potency [8] | Potency [9] | outcome [10] | Potency [11] | Potency [12] | Potency [13] | Potency [14] | outcome [15] | outcome [17] | outcome [16]

Cc1ccc(C(C)NC(=O)[C@@H](NC(=O)OC(C)C)C(C)C)cc1 (some centres undefined)
inactive: Potency [1] | outcome [2] | Potency [3] | Potency [4] | Potency [5] | Potency [6] | Potency [7] | Potency [8] | Potency [9] | outcome [10] | Potency [11] | Potency [19] | Potency [12] | Potency [14] | outcome [15] | outcome [17]

O=C(Cl)c1ccccc1[N+](=O)[O-]
inactive: Potency [1] | outcome [2] | Potency [3] | Potency [4] | Potency [5] | Potency [6] | Potency [7] | Potency [8] | Potency [9] | outcome [10] | Potency [11] | Potency [19] | Potency [12] | Potency [13] | Potency [14] | outcome [15] | Potency [20]

CCCCOCC(C)O (centres undefined)
inactive: Potency [1] | outcome [2] | Potency [3] | Potency [4] | Potency [5] | Potency [6] | Potency [7] | Potency [8] | outcome [10] | Potency [11] | Potency [19] | Potency [12] | Potency [13] | Potency [14] | outcome [15] | outcome [17] | outcome [18]

N[C@@H](CSCCCO)C(=O)O
inactive: cytotoxicity increase [1] -15.5% [at 15.8 µM] | activity change, negative = cytotoxic [2] 2.25% [at 15.8 µM] | cytotoxicity [3] -17.7% [at 15.8 µM] | cytotoxicity increase [4] -14.5% [at 15.8 µM] | activity change, negative = cytotoxicity [5] -0.729% [at 15.8 µM] | cytotoxicity increase [6] -0.789% [at 15.8 µM] | cytotoxicity [7] -7.54% [at 15.8 µM] | cytotoxicity increase [8] -15.9% [at 15.8 µM] | cytotoxicity increase [9] -2.04% [at 15.8 µM] | activity change, negative = cytotoxic [10] 0.578% [at 15.8 µM] | activity change, negative = cytotoxicity [11] 2.46% [at 15.8 µM] | activity change, negative = cytotoxicity [19] -0.319% [at 15.8 µM] | activity change [12] 3.31% [at 15.8 µM, hits give high values] | activity change, negative = cytotoxicity [13] -0.41% [at 15.8 µM] | cytotoxicity increase [14] -14.5% [at 15.8 µM] | activity change, negative = cytotoxicity [15] -2.4% [at 19 µM] | activity, negative = inhibition [20] -8.92% [at 19 µM] | outcome [16]

O=C(NCN1CCOCC1)c1cnccn1
inactive: Potency [1] | outcome [2] | Potency [3] | Potency [4] | Potency [5] | Potency [6] | Potency [7] | Potency [8] | Potency [9] | outcome [10] | Potency [11] | Potency [12] | Potency [13] | Potency [14] | outcome [15] | outcome [17] | Potency [20] | outcome [18] | outcome [16]

CCC(C(=O)OCCN1CCOC(c2ccccc2)C1C)c1ccccc1 (centres undefined)
inactive: Potency [1] | outcome [2] | Potency [3] | Potency [4] | Potency [5] | Potency [6] | Potency [7] | Potency [8] | Potency [9] | outcome [10] | Potency [12] | Potency [13] | Potency [14] | outcome [15] | outcome [17] | outcome [18]

CC(C)=CCC[C@@](C)(O)[C@H]1CC=C(C)CC1
inactive: Potency [1] | outcome [2] | Potency [3] | Potency [4] | Potency [5] | Potency [6] | Potency [7] | Potency [8] | Potency [9] | outcome [10] | Potency [11] | Potency [12] | Potency [13] | Potency [14] | outcome [15] | outcome [17] | outcome [16]

CCCCCCC1(C)CCC(=O)O1 (centres undefined)
inactive: Potency [1] | outcome [2] | Potency [3] | Potency [4] | Potency [5] | Potency [6] | Potency [7] | Potency [8] | Potency [9] | outcome [10] | Potency [11] | Potency [12] | Potency [13] | Potency [14] | outcome [15] | outcome [17]

CC/C(C)=N\O[Si](C)(O/N=C(\C)CC)O/N=C(\C)CC
inactive: Potency [1] | outcome [2] | Potency [3] | Potency [4] | Potency [5] | Potency [6] | Potency [7] | Potency [8] | Potency [9] | outcome [10] | Potency [11] | Potency [12] | Potency [13] | Potency [14] | outcome [15] | outcome [18]

CC1=NN(c2ccc(S(=O)(=O)O)cc2)C(=O)C1
inactive: Potency [1] | outcome [2] | Potency [3] | Potency [4] | Potency [5] | Potency [6] | Potency [7] | Potency [8] | outcome [10] | Potency [11] | Potency [19] | Potency [12] | Potency [13] | Potency [14] | outcome [15] | outcome [17]

CC(C)[C@H]1CC[C@H](C)C[C@@H]1O
inactive: Potency [1] | outcome [2] | Potency [3] | Potency [4] | Potency [5] | Potency [6] | Potency [7] | Potency [8] | outcome [10] | Potency [11] | Potency [19] | Potency [12] | Potency [13] | Potency [14] | outcome [15] | outcome [17] | Potency [20]
